Measurements from PubChem BioAssay (NCI).
This is part of a sample that, as a whole, favours compounds with a hit. Of some 83,000 tested, about 20% had one in any assay.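 Plates (96-well) were seeded with cells, treated with compound at one concentration, and incubated for 48 hours before percent growth was determined.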 Values without a mark were called inactive. Calls of active or inactive are those of the source. Rule for the calls: active = growth percent below 10; inactive = the rest.

Legend:
Test in all cases: NCI-60 one-dose screen, 48 h (100 = growth as untreated, 0 = no growth, -100 = all killed)
Conditions in all cases: 10 µM
DU-145 prostate = tested on: DU-145 prostate
K-562 leukemia = tested on: K-562 leukemia
MALME-3M melanoma = tested on: MALME-3M melanoma
MDA-MB-231 breast = tested on: MDA-MB-231 breast
RXF 393 renal = tested on: RXF 393 renal
SF-268 CNS = tested on: SF-268 CNS
SF-295 CNS = tested on: SF-295 CNS
SF-539 CNS = tested on: SF-539 CNS
UACC-257 melanoma = tested on: UACC-257 melanoma
M14 melanoma = tested on: M14 melanoma
HCT-15 colon = tested on: HCT-15 colon
HT29 colon = tested on: HT29 colon
SNB-75 CNS = tested on: SNB-75 CNS
SNB-19 CNS = tested on: SNB-19 CNS
U251 CNS = tested on: U251 CNS
PC-3 prostate = tested on: PC-3 prostate
SK-MEL-5 melanoma = tested on: SK-MEL-5 melanoma
UACC-62 melanoma = tested on: UACC-62 melanoma
LOX IMVI melanoma = tested on: LOX IMVI melanoma
SK-MEL-28 melanoma = tested on: SK-MEL-28 melanoma

Compound | growth (DU-145 prostate) | growth (K-562 leukemia) | growth (MALME-3M melanoma) | growth (MDA-MB-231 breast) | growth (RXF 393 renal) | growth (SF-268 CNS) | growth (SF-295 CNS) | growth (SF-539 CNS) | growth (UACC-257 melanoma) | growth (M14 melanoma) | growth (HCT-15 colon) | growth (HT29 colon) | growth (SNB-75 CNS) | growth (SNB-19 CNS) | growth (U251 CNS) | growth (PC-3 prostate) | growth (SK-MEL-5 melanoma) | growth (UACC-62 melanoma) | growth (LOX IMVI melanoma) | growth (SK-MEL-28 melanoma)
Nc1nc2c(ncn2C2OC3COP(=O)(O)OC4C(COP(=O)(O)OC2C3O)OC(n2cnc3c(N)ncnc32)C4O)c(=O)[nH]1 (stereo not given) | 107% | 92.5% | 106% | 114% | 114% | 102% | 96.9% | 0.807% (active) | 112% | 106% | 106% | 97.4% | 104% | 93.5% | 110% | 108% | 106% | 103% | 90.2% | 113%
CCOC(=O)/C(C#N)=C(/C)C1CC1 | 108% | 117% | 109% | 117% | 94.9% | 107% | 113% | 96.8% | 103% | 109% | 98.6% | 112% | 87.7% | 110% | 100% | 97.3% | 99.6% | 107% | 106% | 106%
O=C(NCCCl)c1cc(Cl)cc(Cl)c1 | 111% | 101% | 97.8% | 121% | 114% | 112% | 92.4% | 101% | 91.8% | 116% | 97.1% | 107% | 76.8% | 108% | 98.7% | 93.2% | 101% | 94.9% | 102% | 103%
CCCCCCCCCCCCCCCCn1cc[n+](C)c1 | -100% (active) | 72.6% | -73.7% (active) | -93.9% (active) | -66.2% (active) | -23% (active) | -39.5% (active) | -98.6% (active) | -61.1% (active) | -77.4% (active) | 9.85% (active) | -100% (active) | -98.6% (active) | -75.9% (active) | -70% (active) | -69.7% (active) | -95.2% (active) | -94.6% (active) | -50.4% (active) | -86.2% (active)
CCOC(=O)[C@@H]1[C@H](c2ccccc2)[C@H]([N+](=O)[O-])[C@H](c2cn(-c3ccccc3)nc2C)N1Cc1ccccc1 | 94.4% | 61.4% | 81% | 68.2% | 69.9% | 68.4% | 81.8% | 81.7% | 64.2% | 76.5% | 43% | 76.4% | 81.5% | 77.7% | 51.2% | 46% | 76.3% | 60.9% | 65.6% | 85.4%
O=C/C=C/c1ccc([N+](=O)[O-])cc1Cl | 99.9% | 63.7% | 95.1% | 122% | 107% | 93.1% | 107% | 96.8% | 91.6% | 90.8% | 98% | 97.4% | 101% | 105% | 100% | 86.6% | 100% | 96.5% | 47.8% | 102%
CCOC(=O)c1c(C(F)(F)F)n([O-])c2ccc(OC)cc2[n+]1=O | 26.2% | 2.01% (active) | 25.8% | 19.8% | 41.9% | 31.1% | -36% (active) | 48.8% | -5.73% (active) | 26.9% | 23.7% | 48.1% | 11.8% | 25.8% | 26.6% | -3.79% (active) | -29.4% (active) | 22.8% | 31.2% | 60.8%
COc1ccc2oc(=O)cc(C3c4ccc([nH]4)C(c4cc(=O)oc5ccc(OC)cc45)c4ccc([nH]4)C(c4cc(=O)oc5ccc(OC)cc45)c4ccc([nH]4)C(c4cc(=O)oc5ccc(OC)cc45)c4ccc3[nH]4)c2c1 (stereo not given) | -19.3% (active) | -20.5% (active) | 2.83% (active) | -16.5% (active) | -77.3% (active) | 20.4% | 9.08% (active) | -26.9% (active) | 33.7% | 3.08% (active) | -62.4% (active) | -41.5% (active) | 19.3% | 26% | 1.28% (active) | 30.4% | -4.6% (active) | -8.02% (active) | -60.4% (active) | 1.37% (active)
